# In all, about 16,000 compounds went through this assay and about 5,700 (36%) were called active. Another 24% or so got no clear call; they are omitted. This is one part of the list. Unmarked numbers belong to inactive results. Calls come from the whole dose curve; as a rule, active = well fitted curve in the direction sought with a large enough effect; inconclusive = small, poorly fitted or top-dose-only effect, or effect the other way; inactive = no such curve, though single readings can be large or run the other way.
# Biological target: Cytochrome P450 1A2 (Homo sapiens) (UniProt P05177)
# Sequence (P05177 whole entry, looked up): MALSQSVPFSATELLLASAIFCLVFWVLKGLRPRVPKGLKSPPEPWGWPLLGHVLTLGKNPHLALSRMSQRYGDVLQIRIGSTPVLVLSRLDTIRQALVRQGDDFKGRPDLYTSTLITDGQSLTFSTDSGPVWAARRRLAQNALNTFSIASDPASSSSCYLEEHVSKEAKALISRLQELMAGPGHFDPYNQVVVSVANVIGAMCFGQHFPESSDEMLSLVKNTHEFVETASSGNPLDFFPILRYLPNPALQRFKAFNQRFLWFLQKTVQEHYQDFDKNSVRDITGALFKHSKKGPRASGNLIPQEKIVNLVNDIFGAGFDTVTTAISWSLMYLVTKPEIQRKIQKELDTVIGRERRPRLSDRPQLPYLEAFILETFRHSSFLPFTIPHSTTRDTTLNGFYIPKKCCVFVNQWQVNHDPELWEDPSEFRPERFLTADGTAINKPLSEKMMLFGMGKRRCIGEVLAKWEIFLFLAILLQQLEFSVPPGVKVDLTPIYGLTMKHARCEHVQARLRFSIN
# Assay: Cytochrome panel assay with activity outcomes
# Settings: recombinant CYP, pro-luciferin dealkylation, luminescence, p450-cyp1a2; series mostly up to 57.1 µM; activity, negative = inhibition: at the top concentration
# % is set by controls: 0 for no effect and ±100 for the full control effect.
Compound,AC50,"activity, negative = inhibition"
CCn1c(SC)nnc1C1CCN(S(=O)(=O)c2ccc(OC)cc2)CC1,,3.42%
Cc1ccc(S(=O)(=O)NC(CC(C)C)C(=O)Oc2ccc3c4c(c(=O)oc3c2)CCC4)cc1 (configuration not stated),3.98 µM (active),
Cc1nnc(-c2cnn(-c3ccccc3)c2N)n1Cc1ccc(F)cc1,,-27.2%
Cc1ccc(-c2ccc(=O)n(CC(=O)NCCN3CCCCC3C)n2)cc1 (configuration not stated),,-19.8%
CCN(CC)C[C@@H](O)c1ccc2ccc3ccccc3c2c1,0.794 µM (active),
CC1(C)CC(=O)C(C(C#Cc2ccccc2)C2=C(O)CC(C)(C)CC2=O)=C(O)C1,,-28.5%
COc1cccc(Cn2c(=O)cnc3cnc(Oc4cccc(Cl)c4)nc32)c1,12.6 µM (active),
CCCCCSc1nncc(=O)[nH]1,,-14.7%
Clc1ccccc1-c1nc(-c2ccccc2)n[nH]1,1 µM (active),
O=C(COc1ccc(Cl)cc1Cl)N/N=C/CCc1ccccc1,1 µM (active),
CC(C)CCNC(=O)Cc1ccccc1[N+](=O)[O-],,-17.5%
CN(C)c1ccc(-c2ccc3ncnc(NCc4ccccc4)c3c2)cc1,0.501 µM (active),
O=C(CSc1nnc(-c2ccco2)n1-c1ccccc1)NCc1ccco1,,-13.4%
Cc1ccc(NC(=O)NNC(=O)C2CC(c3cccnc3)=NO2)cc1 (configuration not stated),,-39.7%
COc1ccc(/C=C(/C#N)C(=O)Nc2cc(C)ccc2C)cc1C(=O)O,,-0.1%
CC(C)Cn1c(-c2ccc(Cl)cc2)cnc1SCC(=O)N1CCOCC1,12.6 µM (active),
Cc1ccc(NC(=O)c2cc(Cl)nc3ccccc23)cc1,2 µM (active),
CC(C)[C@H](CO)Nc1nc(Nc2cc(N)cc(Cl)c2)c2ncn(C(C)C)c2n1,0.501 µM (active),
C#CC[N+](CC)(CC)CC#Cc1cccc(Cl)c1,,-7.67%
CC1=N/C(=C\c2ccc([N+](=O)[O-])cc2)C(=O)N1c1ccc(Cl)cc1,,-20.6%
Nc1nc(N)c2[nH]c(CNc3ccc(C(=O)O)cc3)nc2n1,,-9.57% [at 11.4 µM]
O=C1Nc2ccccc2C(O)(C(=O)NCc2ccc3c(c2)OCO3)N1c1ccc(Cl)c(Cl)c1 (configuration not stated),,25%
CCC(CC)c1nnc(NC(=O)c2cccc(S(=O)(=O)N3CCc4ccccc43)c2)s1,,-6.18%
CC(C)NC(=O)c1ccccc1NC(=O)/C=C/c1ccc([N+](=O)[O-])cc1,,10.2%
COc1ccc(CCNC(=O)C2CCN(S(=O)(=O)c3cccc4nsnc34)CC2)cc1OC,,-0.953%
COc1ccc(-n2c(-c3ccccc3)nc(=S)c3c2CCCC3)cc1,,-27.9%
C/C(=N\N=C(c1ccccc1)c1ccccc1)c1cccs1,1.41 µM (active),

# Reference: PubChem BioAssay AID1851 (National Center for Advancing Translational Sciences (NCATS), 2009)
